Test results: PubChem BioAssay (EPA / NIEHS)
Records with an inconclusive call do not appear. The source made the active and inactive calls. How the source made its calls, unless noted: active means hit-call score of the fitted dose curve at least 0.9, where 1 is the maximum; inactive means score below 0.9.

Tested on: not listed separately
Assay: CCTE_Shafer_MEA_dev_active_electrodes_number: CCTE's Neural Network Formation Assay for Number of Active Electrodes, Shafer Lab (AID 2284040; active means hit-call score of the fitted dose curve at least 0.9, where 1 is the maximum;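 on AC50: potency for loss of active electrodes versus DMSO so lower counts are hits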)
In short: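 Rat cortical primary cultures, 1.5 x 10^5 cells/well, PEI-coated MEA, laminin drop. Continuous exposure DIV 0–12; full media/compound change DIV 5, 9. Readout: electrodes with mean firing ≥5 spikes/min; AUC across days; loss vs DMSO.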

SMILES | outcome | AC50
CC(C)(c1cc(Br)c(O)c(Br)c1)c1cc(Br)c(O)c(Br)c1 | inactive | 
CN1C(=O)CC[C@H]1c1cccnc1 | inactive | 
O=C1O[C@H]([C@@H](O)CO)C(O)=C1O | inactive | 
CC/C(=C(/CC)c1ccc(O)cc1)c1ccc(O)cc1 |  | 10.4 µM (active)
c1ccc2ccccc2c1 | inactive | 

Molecular target: Estrogen receptor (Homo sapiens) (UniProt P03372)
Sequence (P03372 whole entry, looked up): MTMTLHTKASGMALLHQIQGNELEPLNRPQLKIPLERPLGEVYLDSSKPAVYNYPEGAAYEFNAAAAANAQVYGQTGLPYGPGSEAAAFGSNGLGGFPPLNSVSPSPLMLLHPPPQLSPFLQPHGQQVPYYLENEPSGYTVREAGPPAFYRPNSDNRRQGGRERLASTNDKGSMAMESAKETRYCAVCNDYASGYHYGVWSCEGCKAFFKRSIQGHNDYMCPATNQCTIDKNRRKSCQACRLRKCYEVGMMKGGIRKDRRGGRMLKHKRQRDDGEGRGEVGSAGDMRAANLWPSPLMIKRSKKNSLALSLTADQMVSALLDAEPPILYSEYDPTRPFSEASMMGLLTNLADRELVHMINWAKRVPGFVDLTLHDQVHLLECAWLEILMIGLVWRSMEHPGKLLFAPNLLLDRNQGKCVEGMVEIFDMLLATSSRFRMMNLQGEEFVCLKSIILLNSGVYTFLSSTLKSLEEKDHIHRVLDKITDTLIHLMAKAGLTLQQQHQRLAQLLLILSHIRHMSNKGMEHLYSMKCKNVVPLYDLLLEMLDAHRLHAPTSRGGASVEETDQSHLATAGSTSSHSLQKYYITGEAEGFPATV
Assay: CCTE_Deisenroth_AIME_384WELL_LUC_Shift: CCTE's 384-well Estrogen Receptor Transactivation Assay with AIME metabolic competence data shift (ERTA luciferase; difference in metabolism positive and negative), Deisenroth Lab (AID 2284041);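 further: shift is response with S9 minus without S9 so positive means metabolism raised ER signal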
In short: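 Chemicals (0.002–200 uM, 10 points) pre-incubated 2 h with alginate-encapsulated induced male Sprague Dawley rat liver S9 or S9-free, then medium applied 24 h to VM7Luc4E2 cells; luciferase. Endpoint is per-concentration difference, S9-positive minus negative.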

SMILES | outcome | AC50
O=C(Nc1ccc(Cl)cc1)Nc1ccc(Cl)c(Cl)c1 | inactive | 
CC[C@H](NC(=O)c1cc(F)ccc1NS(=O)(=O)c1cccc2cccnc12)c1ccccc1 | inactive | 
CCCCCCCCN(C)CCCCCCCC | inactive | 
O=c1[nH]sc2ccccc12 | inactive | 
O=C(O)Cn1c(=O)n(Cc2ccc(Br)cc2F)c(=O)c2ccc(Cl)cc21 |  | 53.2 µM (active)
Cc1ccc(C(C)C)cc1 | inactive | 
CCCOC(=O)c1cc(O)c(O)c(O)c1 | inactive | 
Cc1cn([C@H]2C[C@H](N=[N+]=[N-])[C@@H](CO)O2)c(=O)[nH]c1=O | inactive | 
CC(C)(C)c1cc(/C=C2\SC(N)=NC2=O)cc(C(C)(C)C)c1O | inactive | 
CCCCCCCCOC(=O)c1cc(O)c(O)c(O)c1 | inactive | 
CCCCCCCCCCCO | inactive | 
COCC(C)OCC(C)OCC(C)O (configuration not stated) | inactive | 
COc1cccc([C@H](O)C2CCN(CCc3ccc(F)cc3)CC2)c1OC | inactive | 
Cc1oc2c(NC(=O)c3c(Cl)cccc3Cl)cccc2c1C(C)(C)O | inactive | 
c1ccc2ccccc2c1 | inactive | 
OCCO | inactive | 
OC12N=C(c3ccccc3)SC1Cc1cc(Cl)ccc12 (configuration not stated) |  | 3.82 µM (active)
Cc1c2ccccc2c(C)c2c1ccc1ccccc12 | inactive | 
CCN(CC)C(=O)c1cc(S(=O)(=O)Cc2ccccc2)c(N2CCC(c3ccccc3)CC2)cc1N(CC)CCN(C)C | inactive | 

Tested on: not listed separately
Assay: CCTE_Shafer_MEA_dev_burst_rate: CCTE's Neural Network Formation Assay for Burst Rate, Shafer Lab (AID 2284042)
In short: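 Cells plated, treated day 0; recorded DIV 5, 7, 9, 12; fed and re-treated DIV 5, 9. Endpoint: bursts per recording time, active-electrode well mean, trapezoidal AUC, fitted in decreasing direction against DMSO baseline.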

SMILES | outcome
CC(C)(c1cc(Br)c(O)c(Br)c1)c1cc(Br)c(O)c(Br)c1 | inactive
Clc1ccccc1C(c1ccccc1)(c1ccccc1)n1ccnc1 | inactive
CN1C(=O)CC[C@H]1c1cccnc1 | inactive
O=C1O[C@H]([C@@H](O)CO)C(O)=C1O | inactive
CC/C(=C(/CC)c1ccc(O)cc1)c1ccc(O)cc1 | inactive
c1ccc2ccccc2c1 | inactive
Oc1ccccc1 | inactive

Tested on: not listed separately
Assay: CCTE_Shafer_MEA_dev_bursting_electrodes_number: CCTE's Neural Network Formation Assay for Number of Bursting Electrodes, Shafer Lab (AID 2284043; active means hit-call score of the fitted dose curve at least 0.9, where 1 is the maximum;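 on AC50: potency is for loss of bursting electrodes relative to DMSO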)
In short: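 Primary rat cortical neurons plated on 16-electrode MEA wells, exposed from day 0 with compound renewed at DIV 5 and 9. Electrodes bursting ≥1 burst per 2 min counted on days 5, 7, 9 and 12; trapezoidal AUC across days, fitted for loss versus DMSO.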

SMILES | outcome | AC50
CC(C)(c1cc(Br)c(O)c(Br)c1)c1cc(Br)c(O)c(Br)c1 | inactive | 
CN1C(=O)CC[C@H]1c1cccnc1 | inactive | 
O=C1O[C@H]([C@@H](O)CO)C(O)=C1O | inactive | 
CC/C(=C(/CC)c1ccc(O)cc1)c1ccc(O)cc1 |  | 9.74 µM (active)
c1ccc2ccccc2c1 | inactive | 

Tested on: not listed separately
Assay: CCTE_Shafer_MEA_dev_per_burst_interspike_interval: CCTE's Neural Network Formation Assay for Burst Interspike Interval, Shafer Lab (AID 2284044);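 further: mean spike spacing inside bursts as AUC over recordings on days 5 7 9 12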
In short: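 Mean interspike interval within single-electrode bursts, averaged over bursting electrodes, from rat cortical cultures on MEA plates recorded on days 5, 7, 9 and 12. Continuous compound exposure from plating; trapezoidal AUC fitted downward relative to DMSO.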

SMILES | outcome
CC(C)(c1cc(Br)c(O)c(Br)c1)c1cc(Br)c(O)c(Br)c1 | inactive
Clc1ccccc1C(c1ccccc1)(c1ccccc1)n1ccnc1 | inactive
CN1C(=O)CC[C@H]1c1cccnc1 | inactive
O=C1O[C@H]([C@@H](O)CO)C(O)=C1O | inactive
CC/C(=C(/CC)c1ccc(O)cc1)c1ccc(O)cc1 | inactive
c1ccc2ccccc2c1 | inactive
Oc1ccccc1 | inactive

Tested on: not listed separately
Assay: CCTE_Shafer_MEA_dev_burst_duration_mean: CCTE's Neural Network Formation Assay for Mean Burst Duration, Shafer Lab (AID 2284045);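 on AC50: curve fitted for loss meaning shorter burst duration than DMSO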
In short: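 Primary rat cortical neurons on 48-well 16-electrode MEA plates, exposed from day 0 with renewal at DIV 5 and 9; spontaneous activity recorded on days 5, 7, 9, 12. Well-mean burst duration across bursting electrodes, collapsed as trapezoidal AUC; DMSO baseline.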

SMILES | outcome | AC50
CC(C)(c1cc(Br)c(O)c(Br)c1)c1cc(Br)c(O)c(Br)c1 | inactive | 
Clc1ccccc1C(c1ccccc1)(c1ccccc1)n1ccnc1 | inactive | 
CN1C(=O)CC[C@H]1c1cccnc1 | inactive | 
O=C1O[C@H]([C@@H](O)CO)C(O)=C1O | inactive | 
CC/C(=C(/CC)c1ccc(O)cc1)c1ccc(O)cc1 | inactive | 
c1ccc2ccccc2c1 | inactive | 
Oc1ccccc1 |  | 6.18 µM (active)

Tested on: not listed separately
Assay: CCTE_Shafer_MEA_dev_interburst_interval_mean: CCTE's Neural Network Formation Assay for Mean Interburst Interval, Shafer Lab (AID 2284046);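 further: well-mean interburst interval of bursting electrodes as AUC over four recording days; curve fitted for decrease in interburst interval relative to DMSO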
In short: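 Developing rat cortical networks on 48-well MEAs receive compound from the day of plating. Burst intervals from each active electrode are averaged per well, and AUC over the recording days is fitted in the negative direction against DMSO.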

SMILES | outcome
CC(C)(c1cc(Br)c(O)c(Br)c1)c1cc(Br)c(O)c(Br)c1 | inactive
Clc1ccccc1C(c1ccccc1)(c1ccccc1)n1ccnc1 | inactive
CN1C(=O)CC[C@H]1c1cccnc1 | inactive
O=C1O[C@H]([C@@H](O)CO)C(O)=C1O | inactive
CC/C(=C(/CC)c1ccc(O)cc1)c1ccc(O)cc1 | inactive
c1ccc2ccccc2c1 | inactive
Oc1ccccc1 | inactive
